# Test results from PubChem BioAssay AID686949 (The Scripps Research Institute Molecular Screening Center, 2013).
# The whole screen tested about 3,200 compounds, of which about 2,200 (69%) were called active.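 The calls were made as follows: active = activation, as change over the incubation, above the mean of all tested compounds plus 3 SD (cut at about 13% in these data); inactive = the rest.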 So high a share suggests a set chosen from earlier hits. The list is a sample of the results.
# Biological target: Kallikrein-7 (Homo sapiens) (UniProt P49862)
# Assay: activation of human kallikrein-7 proenzyme – biochemical, fluorescence intensity, triplicate, confirmation (AID 686949)
# Details: purified proKLK7, EDANS-DABCYL substrate fluorescence; at 7 µM; stronger effect = higher value
# Kallikrein-7 (Homo sapiens), sequence (P49862 whole entry, looked up): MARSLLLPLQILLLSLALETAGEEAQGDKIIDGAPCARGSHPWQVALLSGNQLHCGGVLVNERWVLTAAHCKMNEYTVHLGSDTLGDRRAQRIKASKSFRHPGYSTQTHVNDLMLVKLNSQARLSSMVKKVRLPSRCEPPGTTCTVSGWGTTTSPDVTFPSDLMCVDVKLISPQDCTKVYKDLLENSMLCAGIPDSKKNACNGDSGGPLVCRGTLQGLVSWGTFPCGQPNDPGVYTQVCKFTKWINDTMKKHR
row,Structure (SMILES),activation
1,CCOc1ccc(-c2cc(C)[n+](CCN(CC)CC)c(-c3ccc(OCC)cc3)c2)cc1,19.2% (active)
2,COc1cccc(-c2nc3ccc(N4CCN(C)CC4)cc3[nH]2)c1,64% (active)
3,Cc1nc2ccc(N3CCN(C)CC3)cc2nc1C,16.1% (active)
4,CCOC(=O)c1c(N)n(CCN2CCOCC2)c2nc3ccccc3nc12,27.8% (active)
